Screening data from PubChem BioAssay.
NPC1 prom act – NPC1 promoter activation. Huh7 NPC1 promoter luciferase reporter, 24 h. Potency, µM (series often up to 9.22 µM), for the others: top-dose activation, actives largely listed as activators. actives 2.4% (n = 320,000); note: % of control where 0% means no effect; nearly all actives have a fitted effect of over 60% in size
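Quantitative HTS used a cell-based reporter: Huh7 cells stably bearing the NPC1 promoter upstream of luciferase were treated with compounds for 24 h, and promoter activation was read as luminescence.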
ELG1 repair inh – ELG1-dependent DNA repair inhibition; HEK293T ELG1-luciferase reporter, luminescence, 16 h; DNA damage induced by 5-fluorouridine; Potency, µM (highest dose often 46.1 µM), inactives show at the top dose activity change, negative = inhibition, usual class: inhibitors; actives 2.3% (n = 330,000); note: % is set by controls: 0 for no effect and ±100 for the full control effect; nearly all actives have a fitted effect of over 55% in size
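Luminescence from the luciferase reporter, measured 30 min after ONE-Glo reagent at room temperature, was the read-out. Beforehand, 2,000 cells per well were exposed for 16 hr at 37 °C to 5-fluorouridine together with compound or vehicle.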
FLuc modulator – firefly luciferase modulation, counter-screen for miR-21 project. AID 588342. actives 6.9% (n = 360,000). Potency, µM (doses to about 57.5 µM), for inactives: top-dose activity change, negative = inhibition, usual class: inhibitors. purified FLuc, Km substrates, luminescence inhibition;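 note: plate controls were vehicle for no effect and reference inhibitor for full effect; nearly all actives have a fitted effect of over 55% in size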
Target sequence (P08659 whole entry, looked up): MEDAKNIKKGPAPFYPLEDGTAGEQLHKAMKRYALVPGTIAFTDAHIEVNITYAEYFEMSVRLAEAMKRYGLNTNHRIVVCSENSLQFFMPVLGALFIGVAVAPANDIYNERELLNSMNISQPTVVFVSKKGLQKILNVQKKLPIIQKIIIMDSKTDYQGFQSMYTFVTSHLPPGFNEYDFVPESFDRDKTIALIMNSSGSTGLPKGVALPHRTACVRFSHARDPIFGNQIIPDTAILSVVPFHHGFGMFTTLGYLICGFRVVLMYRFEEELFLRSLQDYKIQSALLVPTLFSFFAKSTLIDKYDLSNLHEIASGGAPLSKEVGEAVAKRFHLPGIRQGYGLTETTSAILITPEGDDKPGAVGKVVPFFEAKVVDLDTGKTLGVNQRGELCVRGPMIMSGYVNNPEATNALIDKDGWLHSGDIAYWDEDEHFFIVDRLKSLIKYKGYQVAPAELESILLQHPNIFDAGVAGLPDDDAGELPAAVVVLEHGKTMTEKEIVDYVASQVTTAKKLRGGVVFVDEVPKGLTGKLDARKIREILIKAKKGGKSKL
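Purified P. pyralis luciferase (10nM final) with 10uM D-luciferin and 10uM ATP (Km levels) in 50mM Tris acetate pH 7.5, 10mM Mg acetate, 0.01% Tween-20, 0.05% BSA; qHTS 6-point titration, ~60 µM downward; luminescence read.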
Rab9 promoter act – activates the Rab9 promoter | Potency, µM (doses to about 9.22 µM), for the others: top-dose activation, negative = inhibition, most hits filed as activators | Huh7 Rab9 promoter-luciferase reporter, luminescence, 24 h | actives 2.8% (n = 320,000); note: % of control where 0% means no effect; nearly all actives have a fitted effect of over 60% in size
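Stable Rab9-luc Huh7, 1500 cells/well, 2 h settle; cmpd in DMSO, 24 h, 37 °C/5% CO2; luciferase reagent 10 min RT; luminescence.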
SMN2 splice enh – SMN2 splice variant enhancement | actives 2.8% (n = 210,000) | AID 1458 | Potency, µM (series often up to 46.1 µM), inactives show at the top dose activity change, positive = activation, usual class: activators | HEK293 SMN2-luciferase splicing reporter, luminescence, 30-36 h; note: % of control where 0% means no effect; nearly all actives have a fitted effect of over 55% in size
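HEK293 cells carry an SMN2 minigene-luciferase reporter in which exon 7 inclusion puts luciferase in frame. Cells were seeded at 2000 cells/well, attached for 10-12 hours, then exposed to compounds for 30-36 hours at 37C before ONE-Glo luminescence.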
ELG1 genotoxic – inducers of genotoxicity in HEK293T ELG1-luciferase cells. HEK293T ELG1-luciferase reporter, luminescence, 16 h. Potency, µM (top dose mostly 46 µM), without a hit: top-dose activity change, positive = activation, hits mostly activators. actives 1.3% (n = 330,000); note: % of control where 0% means no effect; nearly all actives have a fitted effect of over 60% in size
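Quantitative HTS format in 1536-well plates. HEK293T ELG1-luciferase reporter cells receive test compound and are incubated 16 hr at 37 °C, 5% CO2; ONE-Glo added, 30 min room temperature, then luminescence read.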
Active calls of the source: *; u = inconclusive; x = no result shown; [ ] = dose if it differs, or a comment. Rows were chosen to be rich in hits. Some 9.4% of all compounds tested hit in one or more screens of this group. Calls come from the whole dose curve; as a rule, active = well fitted curve in the direction sought with a large enough effect; inconclusive = small, poorly fitted or top-dose-only effect, or another doubt; inactive = no such curve, though single readings can be large; an effect the other way counts as inactive or inconclusive. Potency is the fitted concentration of half-maximal effect.

SMILES	NPC1 prom act	ELG1 repair inh	FLuc modulator	Rab9 promoter act	SMN2 splice enh	ELG1 genotoxic
Cn1cc2cccc([N+](=O)[O-])c2n1	-2.2%	7.8%	-2.1%	2.9%	1.8%	-3.1%
Clc1ccc2[nH]cc(-c3nnnn3-c3ccccc3)c2c1	-4.0%	-29.8%	23.9µM*	-3.1%	-7.8%	-1.7%
CCn1cc(C=C2C(=O)c3ccccc3C2=O)c2ccccc21	1.3%	u	6.01µM*	-2.1%	9.7%	u
COc1cccc(-c2nn(-c3ccc(C)cc3)cc2C(=O)N2CCc3cc(OC)c(OC)cc3C2)c1	-2.6%	u	5.36µM*	1.3%	x	-22.5%
CC(=O)c1c(C)[nH]c(C(=O)Nc2nc(C)cs2)c1C	1µM*	u	0.601µM*	0.112µM*	1.58µM*	0.517µM*
Cc1cc(N2CCN(S(=O)(=O)c3ccc(Cl)cc3)CC2)c2ccccc2n1	-3.7%	23.1µM*	-0.2%	-12.8%	-45.4%	-8.8%
CSc1nc2c(cnn2-c2ccccc2)c(=O)n1N	u	u	u	29.8%	u	17.6%
COc1ccc(-c2nc3c(c4c2C[C@H](c2ccccc2)OC4)CN(C(=O)NCc2ccco2)CC3)c(C)c1	x	x	x	x	1.7%[9.22 µM]	x
CC(=O)Nc1ccc(NC(=O)Nc2ccccc2)cc1	u	u	16.9µM*	u	x	16.7%
CCn1c(-c2cc(-c3ccccc3OC)nc3ccccc23)n[nH]c1=S	-1.2%	16.4µM*	0.9%	-0.3%	19.8%	-8.3%
O=C1NC(c2cccs2)Nc2sc3c(c21)CCCC3 (configuration not stated)	2.82µM*	u	6.75µM*	3.55µM*	u	8.4%
CCC(Oc1ccccc1F)C(=O)Nc1c(C(=O)c2ccccc2)oc2ccccc12 (configuration not stated)	x	x	0.5%	x	-6.7%	x
N#Cc1c(N2CCN(C(=O)c3ccccc3)CC2)nc(-c2ccccc2)c2c1CCCC2	1.1%	u	2.6%	-0.2%	-10.5%	-12.9%
CC1CCCN(c2nc3ccsc3c(=O)s2)C1 (configuration not stated)	u	u	15.1µM*	u	22.4µM*	13µM*
COc1ccc(C2=NC3(CCCCCC3)N(CC(=O)Nc3ccc(C)c(C)c3)C2=O)cc1	x	x	1.3%	x	-7.6%	x
COc1cc(C2c3c(oc4ccccc4c3=O)C(=O)N2c2nnc(C(C)C)s2)cc(OC)c1OC (configuration not stated)	x	x	-1.1%	x	-3.9%	x
Cc1nc(NCc2ccccc2)c2nc(-c3ccccc3)n(CCN(C)C)c2n1	x	x	x	x	-9.0%	x
CSc1ccc(CNC(=O)CN2C(=O)C3CCCCN3c3ccc(C(=O)N4CCCC4)cc32)cc1 (configuration not stated)	x	x	-0.4%	x	x	x
Cc1nc2nc(Cc3ccccc3)[nH]n2c(=O)c1Cc1ccccc1	-1.8%	-9.1%	-1.0%	-4.0%	-7.8%	0.8%
CCOC(=O)c1c(C)[nH]c(C(=O)COC(=O)CCSc2ccccc2)c1C	9.4%	u	16.9µM*	2.5%	23.2%	u
Cc1nn(-c2ccc(N3CCCCC3)nn2)c(C)c1CCC(=O)Nc1ccc(F)cc1	u	2.2%	13.5µM*	u	x	5.5%
O=C(CNC(=S)NC(=O)C1CCCCC1)c1ccccc1	29.8%	u	12µM*	u	u	u
O=C(NNC1=Nc2ccccc2SC1)c1ccc(F)cc1	0.7%	9.2µM*	-4.4%	-13.5%	x	-8.6%
CC(=O)c1ccc(NC(=O)Nc2cccc3ccccc23)cc1	25.5%	u	u	u	x	u
CCCCc1nc2c(c3c1C[C@H](C)OC3)CN(S(=O)(=O)c1c(C)noc1C)CC2	x	x	x	x	4.2%[9.22 µM]	x
Clc1ccccc1N1CCN(c2ncnc3c2c(-c2ccccc2)cn3-c2ccccc2)CC1	x	x	-0.3%	x	x	x
